Out of some 53,000 sequences screened, about 3,700 (7%) were called active. The entries come from a sample that favours actives as a whole. A number with no mark means an inactive call.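 How the source made its calls: active means gene knockdowns whose robust z-score for IL-1 alpha signal is at least 2 or at most -2, so actives lie on both sides; inactive means the rest.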
Experiment: Components of the Cytosolic LPS Sensing Pathway: Gene Identification via Genome-wide siRNA Screen
Settings: RAW264.7 macrophages, IL-1a HTRF, actives lie on both sides, screened at 100 nM (by protocol), cells primed 5 h with Pam3CSK4 first
Text: Non-canonical inflammasome activation by cytosolic LPS is a critical component of the host response to Gram-negative bacterial infection, however we lack a comprehensive understanding of the cellular processes that control this pathway. Here we describe a genome-wide siRNA screen to identify genes regulating the mouse macrophage IL-1 alpha response to cytosolic LPS.
RAW264.7 cells were maintained in complete DMEM media, comprising DMEM with 4.5 g/L glucose, 10% FBS (Gemini Bio-Products, West Sacramento, CA), 2 mM Glutamine (Lonza) and 20 mM HEPES (Lonza), hereafter complete DMEM.
The RNAi screen was conducted in 384-well format using the Ambion Silencer Mouse Genome siRNA Library (#4391425), which consists of three unique, nonoverlapping, nonpooled siRNAs for each of 17,000 gene targets. siRNA reagents ([…]) were stamped into 384-well white flat-bottom microplates (Corning, 3570) using a Velocity11 VPrep liquid handling system (Agilent) integrated into a BioCel robotic platform (Agilent) in columns 1-22, leaving columns 23-24 empty for negative (Ambion, Negative control #1) and positive (mouse Casp4) controls, respectively. The median value of each plate's negative control column was used to normalize sample wells, and the positive control was used to assess transfection efficiency and assay performance.
Lipofectamine RNAiMAX Transfection Reagent ([…]; Invitrogen) was added in […] serum-free, antibiotic-free media to plate wells using a Thermo Scientific Matrix WellMate and Microplate Stacker. Plates were incubated for 45 min at room temperature to allow for the sufficient formation of siRNA-lipid complexes. Cells were seeded at a density of 1x10^4 cells per well in 20 microL media containing 20% (vol/vol) FBS without antibiotics. The final concentration of siRNA in each well was 100 nM. Cells were cultured for 48h at 37 degrees C in 5% CO2 before addition of […] of TLR ligand Pam3CSK4 for 5 hours. The medium was then removed, replaced with […] growth media and cell were transfected with […] of LipidA and TransIT-TKO (Mirus) for 24 hour. At the end of the LipidA treatment, […] of supernatant was transferred to a 384 Greiner Bio-one non-binding low volume plate and […] of IL-1a HTRF reagent (Cisbio, 62MIL1APEH) was added and incubated at room temperature overnight. The plates were read on an EnVision plate reader (PerkinElmer). Cell viability was measured by adding 20ul Cell Titer Glo to the original plate and running a luminescence read on the EnVision. The quantified IL-1a signal for each siRNA gene-targeted well was divided by the median of the negative control wells and multiplied by 100 to achieve a negative control normalized value for each well/siRNA. This normalized value was then used to generate a robust z-score by first taking the log of each value and then by subtracting the median and dividing by the […].

Sequence | z-score
GGCUUCCUUCAGUGAGAAUTT against 1810065E05Rik | -2.02 (active)
GGCUAUGGACCGAAAGAUUTT against Dgcr6 | -1.42
GGCUGUAUGUAUAUAGUCCTT against Snrpb | -2.41 (active)
GGUGGCUCUCCAAGUUCUATT against Uchl4 | -0.279
GGAUCAGUGCCUUUGGCUATT against Rhoc | -1.75
GCAUGAGGAAAAAUCUUCATT against Neurod4 | -0.158
CCAGUGAUUAUCUUUAAUGTT against Slc9c1 | -0.435
GGUGUCAUGAUGGAGCUGATT against Crygc | 0.862
GGAAGCUGAAGGUUUGCCATT against Wipi2 | -0.529
GGAUGAUCAAGACAAGCAGTT against Nobox | -0.763
GGCAGUCACUGGCUAAAUGTT against Ugt2a1 | 2.13 (active)
GGCCUGUUUUUGCAUUUUATT against 9030612E09Rik | -0.0316
GCACUAAUACUAACCAUGGTT against Rhox12 | 0.788
GGUGUACCUUGGGACUUACTT against Prpf18 | -2.84 (active)
GGAAACCUCCGAAAGGCAUTT against Rcor1 | -0.0503
GGACUGCCUUAUGCUACGATT against Setd5 | -0.44
GGAAUGUACCAGAAAUACUTT against 4921504E06Rik | 3.01 (active)
GGAUCCAUUUUGAGGAUUUTT against Vipr1 | -0.056
GCUCAACUUCUGAAUUAUATT against Enpep | 2.64 (active)
GGACAGAGAUCAAUAUUAATT against Rxfp3 | -0.0718
GGAACUGUGUGACUACUUUTT against Necab2 | 0.18
GCCAUGCACUAACUUGAAUTT against Adamts4 | -0.0391

Sequence | z-score
GGAUGACCUUGAAAGCAGUTT against Usp29 | -0.677
GGAUCGAAUCUUUACCUAUTT against Col9a1 | 0.932
GCUGCUCAAGUUGUGGUGATT against Sord | 1.56
GGGAAGAAAGGAUGGGAAATT against Fev | 0.355
GGUUCAUUGUGUCUCUGGCTT against Grk1 | -0.378
GGAGUACUGGGCAUAUAAATT against Slc29a3 | -0.324
GGACUUGGUUUAUGAAACATT against Kif9 | -1.33
GGGAGAUUAAUCAAGAACUTT against Ccnc | 0.809
GUGGCAGCUGACAUGAAUGTT against Plac8 | -0.138
CCCACAACUGCAAAUUGUGTT against Olfr782 | -1.21
GCCAUUGCUAGUAAUUCUUTT against Vkorc1l1 | 0.444
CCUCAGAAAAAGCCUAUAGTT against Kcnj3 | -2.13 (active)
GGCUGUUCAAAGUGACCCUTT against Hbp1 | -3.11 (active)
GGAGGUUGAGGCUUCUAAGTT against Pacsin3 | 1.2
GCCAAUGCUUCCAUUACCATT against Abca17 | 0.141
CGUAAAACUCUUAGGCAUGTT against Npm1 | 1.13
GGCCAAAGUCCACACAAGUTT against Naaa | 2.12 (active)
GGGAGAGUGGAUCAUCAAUTT against P2ry10 | -0.0942
GGGCUUUGGACAUCUCCUATT against Serpina3c | -1.98
GGACUUCAACAACUGCUCUTT against Polr1a | 2.28 (active)
GGUACAGUGCAUCGACAUGTT against Eng | 0.879
GGCCAGAAUGUAUAAAGCUTT against Mboat7 | -1

Sequence | z-score
GGGUGGAAAAUUUCAGUUUTT against Ube2f | -0.957
CCCUCUUUAUCGUCUGUGATT against Gpha2 | -2.89 (active)
GGCCUCAAGUUGCUAUGCCTT against Mlxipl | -0.2
GCGAUGAUGAAAGCUCAGUTT against Atad1 | -2.36 (active)
GGCAACUGUUUCUGCUCCGTT against Ap4e1 | -0.746
GGAGCUACGAAGAGGAUCUTT against Wdr45b | -2.69 (active)
GCACUGAAGCCUAGCUGUUTT against BC051142 | 1.41
GCUUGACCUUUUUACUCCUTT against Siglece | 0.262
GGAGAUCCAGUUUUUUAACTT against Ndst1 | 0.566
GGCUCAACGGGAUUACUUUTT against Pgd | -0.578
GGACAUUUUUGUCUCUAAATT against Pacc1 | 0.167
CCCAUGCUUGGAAUAAUUATT against Man1a | 0.00246
GCCAAGAUCCCACCAGUUATT against Neurl1b | 0.639
GGAUUUGCCUUAAAAAAUCTT against Dock4 | -0.0352
CGGUUGUCUUCCUCUUAGUTT against Fzd5 | -0.52
GCAUAUAACCGAGUUGAUUTT against Cdcp1 | 0.183
CGACCAGAGUGGAUACCUGTT against Ocm | 1.98
CCUUAUGAGUCUUACGACUTT against Zfp326 | 1.15
GCCUGUAUAGAUGCUAUUCTT against Setd1a | -0.894
CCAUUGACACCUUAAAUAUTT against Cnot3 | 0.131
GGCUGAAAGAUUGUAUUGATT against Rwdd2b | -0.601
GGUUUUUGAGUUUCUGAUUTT against Vps8 | 1.28

Sequence | z-score
GGACAAGUACAGGUUCCUATT against Vrk3 | 0.536
CCAUGGAAUCUCCUAUACCTT against C4bp | -0.679
GGCCUCAAGAAUGUAACAGTT against Psmf1 | -1.07
CCACAUGAACAAUUUGGGCTT against Rpl9 | 0.0288
GGCUCUAACAUGACAAUUUTT against Hyal1 | -0.251
GGAAGAUUUCUUCAAACGCTT against Lhx4 | -0.167
CCACAUGAGUGGACCUACGTT against Arid3c | -1.33
CGACUUUGGAGAAUUUCAATT against Synrg | -0.573
GGUCAUCUCAGACCUCCUCTT against Pde6a | -0.275
GGACUACGUAUUUUCCCUGTT against Cyc1 | -0.39
GGCUCUGCCAUUUUCCCUUTT against F12 | -1.24
GCUUACAUCCAAGCCGUCUTT against Prss41 | 0.283
GGCUCAUGGAAAACUCUAUTT against Hspa9 | 2.24 (active)
GCUACAUACCCAAAUACAUTT against Trpc4ap | 2.1 (active)
GGUAAUAAACGGUAAAUUGTT against B430306N03Rik | -0.763
GGCUCCUAUAUACUGAUCATT against Olfr1402 | -2.65 (active)
GGUGUGUGCAGGACUAAAUTT against Cacng3 | 0.955
GGGACAAUGUACAUCUACUTT against Dnaaf6b | -0.199
CCCUGAAGGCUUACUUUUUTT against Cfap299 | -0.231
CCUCCUGACUACAAGAACUTT against Utp14a | 0.911
GCAAGACCCAAGAGUUACATT against Soat2 | -2.07 (active)
CGUCUGUUUACCUCAUGAATT against Arid3a | -0.769

Sequence | z-score
CCAGAAAACUCAGUUUGAATT against Magi3 | 0.518
GCUAAACGAGUUAUUGGUGTT against Ecpas | 0.829
GCGUAGGUCAUCCUUGUAATT against Samd4 | -2.22 (active)
CCAAUUGCUAAUCCUUUGUTT against Pin1 | 1.52
GGAAGCAGUUCAUGUUAAGTT against Dtx4 | 1.12
GGCCCAACACCUUUAUCAUTT against Akt1 | 2.77 (active)
GGUUGUUGGUCUUCUGUGATT against Nme3 | -1.27
GCCAUCCUUCCAUUUAAGATT against Wdyhv1 | -0.478
GACAAGAACCCGGAUAAUATT against Dnajb2 | -0.229
GGUACUGGAAAGAAAUGAGTT against Exph5 | 0.356
GGUACAUGAAGAAAAGUAATT against Lrrc19 | -0.243
GGCCUUUGUACAGGACCCATT against Tor2a | -1.01
GGCUAACCGAAGCCAUCCUTT against Tceal9 | 0.969
GGGAAGAUGUGGAUGUCAUTT against Oprk1 | -1.05
GGCUUGGUGAGCUACCUACTT against Wdr62 | -0.839
GGACGGUAACAACUACAAUTT against Polg | 1.63
GCCAAGACCAUUCAGCCUUTT against Zfp579 | -0.394
GCACAUAGUGUAUCUAUACTT against Cd86 | -1.24
CCGCUACAGGUUUACCAAGTT against Rhox8 | 0.129

Reference: PubChem BioAssay AID1508600 (Functional Genomics Laboratory (NCATS/FGL), 2020)
